Measured values as given in publication PMC5700166.

These sequences were tested against T1, GST-Aq-NF-kB (Amphimedon queenslandica, UniProt A9Y5G7 2-389) (assay: protein-binding microarray (PBM); PBM: ~300 nM protein, 6 mM HEPES pH 7.8, 80 mM KCl, 0.5 mM EDTA, 0.5 mM EGTA, 6% glycerol, 35 ng/ul poly-dIdC, 1% milk, 1 h, room temperature; Ap Aiptasia and Nv Nematostella (sea anemones) / Co Capsaspora / Aq Amphimedon (sponge) / Dm Drosophila / Hu human; RHD is the Rel homology domain; high values mean tight binding). Settings: dsDNA, one strand shown.
T1 sequence: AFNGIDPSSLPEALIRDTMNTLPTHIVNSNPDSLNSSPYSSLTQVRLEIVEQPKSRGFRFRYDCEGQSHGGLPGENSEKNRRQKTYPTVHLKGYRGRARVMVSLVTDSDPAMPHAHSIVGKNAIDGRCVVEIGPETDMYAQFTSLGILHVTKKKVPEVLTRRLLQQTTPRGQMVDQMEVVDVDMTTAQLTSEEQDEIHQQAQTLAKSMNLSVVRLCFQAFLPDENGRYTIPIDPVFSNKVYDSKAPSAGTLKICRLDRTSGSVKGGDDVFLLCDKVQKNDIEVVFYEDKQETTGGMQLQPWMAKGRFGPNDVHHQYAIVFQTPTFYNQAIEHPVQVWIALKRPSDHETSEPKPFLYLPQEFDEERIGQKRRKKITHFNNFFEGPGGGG
Work on “CCGATTAACATCAAGGAGTTTCCTGATGTTAATCGGGTCTTGATTCGCTTGACGCTGCTG” yielded a binding signal of 2.55 z-score.
Work on “CCGATTAACATCACGGACATTCCTGATGTTAATCGGGTCTTGATTCGCTTGACGCTGCTG” yielded a binding signal of 1.97 z-score.
“CCGATTAACATCACGGAAAAGCCTGATGTTAATCGGGTCTTGATTCGCTTGACGCTGCTG” was tested, and the binding signal was 1.34 z-score.
“CCGATTAACATCACGGACTGTCCTGATGTTAATCGGGTCTTGATTCGCTTGACGCTGCTG” showed a binding signal of 2.22 z-score.
Sequence “CCGATTAACATCACGGATTTTCCTGATGTTAATCGGGTCTTGATTCGCTTGACGCTGCTG” has a binding signal of 3.35 z-score.
Sequence “CCGATTAACATCAAGGACATTCCTGATGTTAATCGGGTCTTGATTCGCTTGACGCTGCTG” has a binding signal of 1.43 z-score.
“CCGATTAACATCAGGAGTTGCCCTGATGTTAATCGGGTCTTGATTCGCTTGACGCTGCTG” showed a binding signal of 3.13 z-score.
With “CCGATTAACATCACGGACTGCCCTGATGTTAATCGGGTCTTGATTCGCTTGACGCTGCTG” the binding signal was 1.7 z-score.
Work on “CCGATTAACATCAAAAATCCGGTTGATGTTAATCGGGTCTTGATTCGCTTGACGCTGCTG” yielded a binding signal of 1.32 z-score.
Work on “CCGATTAACATCACGGAAATGCCTGATGTTAATCGGGTCTTGATTCGCTTGACGCTGCTG” yielded a binding signal of 1.48 z-score.
Work on “CCGATTAACATCAGGAAAGTTCCTGATGTTAATCGGGTCTTGATTCGCTTGACGCTGCTG” yielded a binding signal of 1.9 z-score.
Sequence “CCGATTAACATCAAGATCCCTTGTGATGTTAATCGGGTCTTGATTCGCTTGACGCTGCTG” has a binding signal of 1.08 z-score.
For “CCGATTAACATCAAGGAGATTCCTGATGTTAATCGGGTCTTGATTCGCTTGACGCTGCTG”, the binding signal was 1.73 z-score.
“CCGATTAACATCAGGAATAGCCCTGATGTTAATCGGGTCTTGATTCGCTTGACGCTGCTG” gave a binding signal of 1.9 z-score.
